The target of assay [1] is Transcriptional activator Myb (Homo sapiens) (UniProt P10242). Briefly: ATG_Myb_CIS: Attagene CIS-FACTORIAL HepG2 Assay for human Myeloblastosis (Myb) Proto-Oncogene Transcription Factor (AID 2282986). Conditions: HepG2 Attagene CIS-FACTORIAL Myb reporter transcription; actives raise or lower the signal. In short, it runs like this:
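Fluorescence signals from capillary electrophoresis of RT-PCR-amplified reporter cDNA give the read-out. Cells: HepG2 transfected with multiple cis-regulated reporter units. Exposure lasts 24 hours; DMSO defines baseline for gain or loss of signal.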

Assay [2] concerns the target Nuclear respiratory factor 1 (Homo sapiens) (UniProt Q16656). Put plainly: ATG_NRF1_CIS: Attagene CIS-FACTORIAL HepG2 Assay for human Nuclear Respiratory Factor 1 (NRF1) Orphan Gene (AID 2282987). Conditions: HepG2 NRF1 cis-element reporter, Attagene multiplex; actives raise or lower the signal. In a few lines: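 Transcriptional reporter readout, one component of a 52-endpoint multiplexed HepG2 panel. Exposure 24 h; mRNA detected via RT-PCR and fluorescent capillary electrophoresis; fitting in both directions against DMSO.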

Assay [3] can be described thus: ATG_NFI_CIS: Attagene CIS-FACTORIAL HepG2 Assay for human Nuclear Factor I (NFI) (AID 2282989). The following applies: HepG2 cis-regulatory reporter, NFI response element transcription; actives raise or lower the signal. In short, it runs like this: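 Transfected HepG2 liver cells, exposed 24 h, supplied total RNA for oligo(dT) reverse transcription and reporter-specific PCR. Labelled, HpaI-cut fragments were sized by capillary electrophoresis; DMSO set the baseline for bidirectional fitting.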

The target of assay [4] is Myc proto-oncogene protein (Homo sapiens) (UniProt P01106). Briefly: ATG_Myc_CIS: Attagene CIS-FACTORIAL HepG2 Assay for human Myelocytomatosis (Myc) Proto-Oncogene Transcription Factor (AID 2282990). The following applies: HepG2, Attagene cis-reporter transcription factor activity; actives raise or lower the signal. In a few lines:
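DMSO-normalised, bidirectionally fitted reporter mRNA signal. HepG2 cells transfected with cis reporter constructs, treated 24 h; transcripts detected by RT-PCR, 6-FAM primer extension and CE.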

The nature of assay [5]: ATG_NF_kB_CIS: Attagene CIS-FACTORIAL HepG2 Assay for human Nuclear Factor Kappa B (NF-kB) (AID 2282991). Conditions: HepG2 Attagene cis-factorial NF-kB reporter mRNA; actives raise or lower the signal. In a few lines:
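HepG2, transient multi-reporter transfection, cis promoter elements (endogenous TFs). 24 h exposure. Total RNA → RT → PCR → 6-FAM label → HpaI → CE. Gain/loss vs DMSO.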

A short description of assay [6]: ATG_NRF2_ARE_CIS: Attagene CIS-FACTORIAL HepG2 Assay for human Nuclear Factor Erythroid 2 Related Factor 2 (NFR2) response to Antioxidant Response Elements (ARE) (AID 2282992).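 On AC50: reporter mRNA level measured by RT-PCR and capillary electrophoresis fluorescence.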 Conditions: HepG2 Attagene ARE/NRF2 reporter, transcription factor activity; actives raise or lower the signal. In a few lines: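 Multiplexed reporter mRNA profiling in HepG2 after a 24 h chemical exposure. Curves fitted in both directions relative to DMSO negative control.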

Assay [7] in a line: ATG_Oct_MLP_CIS: Attagene CIS-FACTORIAL HepG2 Assay for human Octamer-Binding Transcription Factor (Oct) (AID 2282993). Conditions: HepG2 Attagene cis-factorial Oct reporter, mRNA; actives raise or lower the signal. In a few lines:
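Using HepG2 cells bearing transfected cis-reporter constructs, mRNA induction was read after 24 h by fluorescent RT-PCR and capillary electrophoresis, with DMSO defining baseline for gain- or loss-of-signal fits.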

The target in assay [8] is Cellular tumor antigen p53 (Homo sapiens) (UniProt P04637). Put plainly: ATG_p53_CIS: Attagene CIS-FACTORIAL HepG2 Assay for human p53 Transcription Factor (AID 2282994). The following applies: HepG2 p53 cis-element reporter, Attagene mRNA; actives raise or lower the signal. In short, it runs like this: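 Multiplexed reporter mRNA assay in human HepG2 liver cells; cis-regulated units report endogenous factor activity. Values come from bidirectional curve fitting against DMSO negative control after 24 h treatment.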

In assay [9] the target is human Peroxisome Proliferator-activated Receptor delta (PPARd), PPARD (gene 5467) (UniProt Q03181). Put plainly: ATG_PPARd_TRANS: Attagene TRANS-FACTORIAL HepG2 Assay for human Peroxisome Proliferator-activated Receptor delta (PPARd) (AID 2283002; active means hit-call score of the fitted dose curve at least 0.9, where 1 is the maximum). In a few lines:
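Measured quantity: GAL4-UAS reporter transcript induction in HepG2 after 24 h chemical dosing, with NR-Gal4 chimeras supplied by transient transfection. Detection by RT-PCR and capillary electrophoresis; upward fit against DMSO.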

The target of assay [10] is Peroxisome proliferator-activated receptor gamma (Homo sapiens) (UniProt P37231). Put plainly: ATG_PPARg_TRANS: Attagene TRANS-FACTORIAL HepG2 Assay for human Peroxisome Proliferator-activated Receptor-gamma (PPARg) (AID 2283007; active means hit-call score of the fitted dose curve at least 0.9, where 1 is the maximum). In a few lines: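 Multiplexed reporter transcription units in HepG2, 24 h dosing, reporter transcripts quantified by fluorescent RT-PCR and capillary electrophoresis. Increase over DMSO scored.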

A short description of assay [11]: BSK_3C_TissueFactor: BioMAP Diversity Plus: 3C Assay for Tissue Factor Biomarker Activity (AID 2282997). The following applies: BioMAP 3C HUVEC, tissue factor biomarker readout; actives raise or lower the signal. In short, it runs like this:
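Primary human umbilical vein endothelial cells in the 3C system were exposed to test chemical for 24 h, then Tissue Factor measured by ELISA. Activity was fitted bidirectionally against DMSO as negative control and baseline.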

A short description of assay [12]: BSK_3C_uPAR: BioMAP Diversity Plus: 3C Assay for Urokinase-type plasminogen activator receptor (uPAR) Biomarker Activity (AID 2282998). The following applies: BioMAP 3C HUVEC, uPAR biomarker ELISA; actives raise or lower the signal. In a few lines:
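In this endothelial cell-based assay, human umbilical vein primary cells were treated with chemicals and harvested at 24 h. uPAR was quantified using ELISA, with gains or losses fitted relative to DMSO controls.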

Assay [13] in a line: BSK_3C_VCAM1: BioMAP Diversity Plus: 3C Assay for Vascular cell adhesion molecule 1 (VCAM1) Biomarker Activity (AID 2282999). The following applies: BioMAP 3C HUVEC, VCAM1 ELISA, cytokine-stimulated; actives raise or lower the signal. In short, it runs like this:
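Human umbilical vein endothelial cells were dosed with compound for 24 h, after which cell-surface VCAM-1 was quantified by ELISA. Bidirectional curve fitting used DMSO as negative control and activity baseline.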
(In general: In an ELISA, binding on a coated surface is turned into a signal by an enzyme label.)

Assay [14] in a line: BSK_4H_Eotaxin3: BioMAP Diversity Plus: 4H Assay for Eotaxin 3 Biomarker Activity (AID 2283000).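 Further: CCL26 protein level quantified by ELISA in parallel with SRB cytotoxicity check.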 The following applies: primary human endothelial cells (HUVEC); actives raise or lower the signal. In a few lines:
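HUVEC, 24 h post-dose, ELISA for Eotaxin-3/CCL26. Gain or loss of signal fitted bidirectionally vs DMSO baseline.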

For assay [15], the target named is human Peroxisome Proliferator-activated Receptor alpha (PPARa), PPARA (gene 5465) (UniProt Q07869). Put plainly: ATG_PPARa_TRANS: Attagene TRANS-FACTORIAL HepG2 Assay for human Peroxisome Proliferator-activated Receptor alpha (PPARa) (AID 2283001; active means hit-call score of the fitted dose curve at least 0.9, where 1 is the maximum). In a few lines: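 HepG2 cells transiently transfected with multiplexed GAL4-UAS reporter units and chimeric NR-Gal4 constructs were dosed for 24 h. Reporter mRNA was measured by RT-PCR with fluorescent labelling and capillary electrophoresis; gain of signal fitted against DMSO.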

Read-out in assay [16]: Intercellular Adhesion Molecule 1 (ICAM1), ICAM1 (gene 3383)
Briefly: BSK_3C_ICAM1: BioMAP Diversity Plus: 3C Assay for Intercellular Adhesion Molecule 1 (ICAM1) Biomarker Activity (AID 2283003). Conditions: primary human endothelial cells (HUVEC); actives raise or lower the signal. In a few lines:
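Human vascular endothelial primary cells, 3C conditions, 24 h treatment. ICAM-1 by ELISA.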

Assay [17] in a line: BSK_3C_Proliferation: Cell Proliferation Assessment in the BioMAP Diversity Plus: 3C Assay (AID 2283006).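 On AC50: potency may reflect either rise or fall in cell number versus DMSO.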 Conditions: primary human endothelial cells (HUVEC). In a few lines:
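Proliferation of human vascular endothelial primary cells after 48 h dosing, quantified as SRB-stained protein at 560 nm relative to DMSO.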

In assay [18] the target is Nuclear receptor subfamily 1 group I member 2 (Homo sapiens) (UniProt O75469). Put plainly: ATG_PXR_TRANS: Attagene TRANS-FACTORIAL HepG2 Assay for human Pregnane X Receptor (PXR) (AID 2283008; active means hit-call score of the fitted dose curve at least 0.9, where 1 is the maximum). In a few lines: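 Measures mRNA induction of a GAL4-UAS-driven reporter in human HepG2 cells transiently expressing PXR fused to Gal4, following 24 h treatment. DMSO served as negative control and baseline.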

The target of assay [19] is Retinoic acid receptor alpha (Homo sapiens) (UniProt P10276). Briefly: ATG_RARa_TRANS: Attagene TRANS-FACTORIAL HepG2 Assay for human Retinoic Acid Receptor alpha (RARa) (AID 2283005; active means hit-call score of the fitted dose curve at least 0.9, where 1 is the maximum). In a few lines: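 HepG2 cells transiently transfected with multiple reporter units expressing chimeric RARα-GAL4 fusion, with GAL4-UAS-driven reporters. After 24 h compound exposure, reporter mRNA induction quantified by RT-PCR and capillary electrophoresis with fluorescent labeling; gain-of-signal fitted relative to DMSO control.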

Assay [20] addresses human Retinoic Acid Receptor gamma (RARg), RARG (gene 5916) (UniProt P13631). Briefly: ATG_RARg_TRANS: Attagene TRANS-FACTORIAL HepG2 Assay for human Retinoic Acid Receptor gamma (RARg) (AID 2283009; active means hit-call score of the fitted dose curve at least 0.9, where 1 is the maximum). In a few lines:
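HepG2, RARg-GAL4 TRANS system, 24 h exposure; reporter mRNA by RT-PCR + CE fluorescence; increase over DMSO.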

Molecules are shown by their SMILES. Inconclusive results are not listed. Calls of active or inactive are those of the source. How the source made its calls, unless noted: active means hit-call score of the fitted dose curve at least 0.9, where 1 is the maximum; inactive means score below 0.9.

human Peroxisome Proliferator-activated Receptor delta (PPARd), PPARD (gene 5467), sequence (Q03181 whole entry, looked up, the tested form may be a part): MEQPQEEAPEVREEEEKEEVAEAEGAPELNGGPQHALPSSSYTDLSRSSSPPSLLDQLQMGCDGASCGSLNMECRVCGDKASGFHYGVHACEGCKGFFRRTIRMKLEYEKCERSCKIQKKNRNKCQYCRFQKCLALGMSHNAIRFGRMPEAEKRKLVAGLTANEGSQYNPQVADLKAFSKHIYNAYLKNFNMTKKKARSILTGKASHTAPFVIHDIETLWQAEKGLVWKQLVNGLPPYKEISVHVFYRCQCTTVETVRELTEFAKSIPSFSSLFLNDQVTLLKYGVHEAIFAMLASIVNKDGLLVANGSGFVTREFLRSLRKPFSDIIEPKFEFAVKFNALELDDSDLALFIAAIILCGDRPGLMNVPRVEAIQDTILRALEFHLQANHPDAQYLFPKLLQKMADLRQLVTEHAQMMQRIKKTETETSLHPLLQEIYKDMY
Myc proto-oncogene protein (Homo sapiens), sequence (P01106 whole entry, looked up): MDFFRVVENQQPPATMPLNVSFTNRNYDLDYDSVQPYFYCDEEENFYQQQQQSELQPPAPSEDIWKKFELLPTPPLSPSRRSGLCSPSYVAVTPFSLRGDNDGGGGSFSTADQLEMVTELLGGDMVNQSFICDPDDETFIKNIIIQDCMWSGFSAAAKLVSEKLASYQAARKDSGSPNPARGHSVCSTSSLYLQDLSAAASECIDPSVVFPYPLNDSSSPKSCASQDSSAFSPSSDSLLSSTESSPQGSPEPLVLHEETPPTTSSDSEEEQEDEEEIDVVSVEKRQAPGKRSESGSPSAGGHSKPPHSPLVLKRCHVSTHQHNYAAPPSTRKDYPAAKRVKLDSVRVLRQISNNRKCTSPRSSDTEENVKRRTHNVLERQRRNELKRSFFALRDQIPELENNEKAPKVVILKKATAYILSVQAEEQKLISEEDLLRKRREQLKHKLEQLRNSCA
Nuclear respiratory factor 1 (Homo sapiens), sequence (Q16656 whole entry, looked up): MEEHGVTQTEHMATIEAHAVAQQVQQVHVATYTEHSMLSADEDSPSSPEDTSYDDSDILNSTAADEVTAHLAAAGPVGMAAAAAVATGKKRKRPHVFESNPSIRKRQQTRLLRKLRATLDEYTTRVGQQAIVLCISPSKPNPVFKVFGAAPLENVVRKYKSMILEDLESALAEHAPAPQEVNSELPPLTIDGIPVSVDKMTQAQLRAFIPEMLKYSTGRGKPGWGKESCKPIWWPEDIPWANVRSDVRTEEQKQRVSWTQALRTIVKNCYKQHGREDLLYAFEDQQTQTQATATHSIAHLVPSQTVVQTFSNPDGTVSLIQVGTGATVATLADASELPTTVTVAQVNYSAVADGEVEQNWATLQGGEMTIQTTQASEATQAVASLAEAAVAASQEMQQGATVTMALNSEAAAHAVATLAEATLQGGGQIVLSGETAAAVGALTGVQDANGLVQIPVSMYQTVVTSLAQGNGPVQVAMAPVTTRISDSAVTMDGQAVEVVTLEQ
Peroxisome proliferator-activated receptor gamma (Homo sapiens), sequence (P37231 whole entry, looked up): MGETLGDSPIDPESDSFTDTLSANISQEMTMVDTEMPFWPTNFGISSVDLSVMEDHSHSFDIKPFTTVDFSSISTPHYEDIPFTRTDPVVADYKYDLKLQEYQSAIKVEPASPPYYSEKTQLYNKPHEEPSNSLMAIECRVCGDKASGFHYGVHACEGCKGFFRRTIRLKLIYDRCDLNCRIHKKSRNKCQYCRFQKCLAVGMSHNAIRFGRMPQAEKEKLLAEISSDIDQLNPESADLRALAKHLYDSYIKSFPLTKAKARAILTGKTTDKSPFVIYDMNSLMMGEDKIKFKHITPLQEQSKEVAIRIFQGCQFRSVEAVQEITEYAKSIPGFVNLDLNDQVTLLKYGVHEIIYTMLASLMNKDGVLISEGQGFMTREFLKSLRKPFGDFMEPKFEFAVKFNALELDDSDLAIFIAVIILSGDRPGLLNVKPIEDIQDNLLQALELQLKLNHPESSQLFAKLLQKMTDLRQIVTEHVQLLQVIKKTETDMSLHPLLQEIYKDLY
Transcriptional activator Myb (Homo sapiens), sequence (P10242 whole entry, looked up): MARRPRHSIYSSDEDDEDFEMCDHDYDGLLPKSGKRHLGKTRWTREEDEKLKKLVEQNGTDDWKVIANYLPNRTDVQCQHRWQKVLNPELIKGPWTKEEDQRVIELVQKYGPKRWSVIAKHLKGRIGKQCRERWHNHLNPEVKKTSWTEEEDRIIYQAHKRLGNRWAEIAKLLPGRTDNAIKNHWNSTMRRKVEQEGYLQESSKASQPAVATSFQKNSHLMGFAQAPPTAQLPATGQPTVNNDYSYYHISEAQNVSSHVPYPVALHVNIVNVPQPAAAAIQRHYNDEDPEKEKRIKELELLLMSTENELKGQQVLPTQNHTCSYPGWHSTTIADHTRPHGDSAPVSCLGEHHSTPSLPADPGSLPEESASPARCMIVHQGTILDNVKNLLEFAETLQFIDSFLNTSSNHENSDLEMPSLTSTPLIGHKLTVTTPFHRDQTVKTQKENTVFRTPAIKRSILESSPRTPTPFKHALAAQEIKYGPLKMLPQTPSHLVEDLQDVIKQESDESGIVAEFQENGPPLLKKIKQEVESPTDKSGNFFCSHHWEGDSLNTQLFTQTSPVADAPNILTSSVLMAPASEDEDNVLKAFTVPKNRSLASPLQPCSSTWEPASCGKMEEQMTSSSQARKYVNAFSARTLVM
Nuclear receptor subfamily 1 group I member 2 (Homo sapiens), sequence (O75469 whole entry, looked up, the tested form may be a part): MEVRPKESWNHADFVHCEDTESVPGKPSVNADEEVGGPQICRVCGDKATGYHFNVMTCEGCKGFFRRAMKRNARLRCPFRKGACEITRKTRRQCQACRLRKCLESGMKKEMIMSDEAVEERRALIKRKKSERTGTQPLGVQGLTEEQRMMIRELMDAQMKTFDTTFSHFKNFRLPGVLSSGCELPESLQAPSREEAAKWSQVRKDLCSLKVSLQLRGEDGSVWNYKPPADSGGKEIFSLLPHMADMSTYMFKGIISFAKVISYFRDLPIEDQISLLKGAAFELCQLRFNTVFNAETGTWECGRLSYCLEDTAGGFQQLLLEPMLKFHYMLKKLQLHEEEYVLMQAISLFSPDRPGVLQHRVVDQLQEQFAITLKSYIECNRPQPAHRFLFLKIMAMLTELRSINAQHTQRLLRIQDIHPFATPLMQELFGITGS
Cellular tumor antigen p53 (Homo sapiens), sequence (P04637 whole entry, looked up): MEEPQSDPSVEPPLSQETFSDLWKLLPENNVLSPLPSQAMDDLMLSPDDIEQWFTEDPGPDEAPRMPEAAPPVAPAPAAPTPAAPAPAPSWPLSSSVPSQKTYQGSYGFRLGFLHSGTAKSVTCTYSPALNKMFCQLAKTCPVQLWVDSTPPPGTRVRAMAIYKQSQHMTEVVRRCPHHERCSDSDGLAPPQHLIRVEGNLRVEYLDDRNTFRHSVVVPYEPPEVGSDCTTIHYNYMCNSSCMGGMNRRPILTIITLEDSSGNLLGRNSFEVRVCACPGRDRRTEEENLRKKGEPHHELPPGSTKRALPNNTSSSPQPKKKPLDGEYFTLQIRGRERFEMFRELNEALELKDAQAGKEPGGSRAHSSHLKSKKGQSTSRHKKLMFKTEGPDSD
human Peroxisome Proliferator-activated Receptor alpha (PPARa), PPARA (gene 5465), sequence (Q07869 whole entry, looked up, the tested form may be a part): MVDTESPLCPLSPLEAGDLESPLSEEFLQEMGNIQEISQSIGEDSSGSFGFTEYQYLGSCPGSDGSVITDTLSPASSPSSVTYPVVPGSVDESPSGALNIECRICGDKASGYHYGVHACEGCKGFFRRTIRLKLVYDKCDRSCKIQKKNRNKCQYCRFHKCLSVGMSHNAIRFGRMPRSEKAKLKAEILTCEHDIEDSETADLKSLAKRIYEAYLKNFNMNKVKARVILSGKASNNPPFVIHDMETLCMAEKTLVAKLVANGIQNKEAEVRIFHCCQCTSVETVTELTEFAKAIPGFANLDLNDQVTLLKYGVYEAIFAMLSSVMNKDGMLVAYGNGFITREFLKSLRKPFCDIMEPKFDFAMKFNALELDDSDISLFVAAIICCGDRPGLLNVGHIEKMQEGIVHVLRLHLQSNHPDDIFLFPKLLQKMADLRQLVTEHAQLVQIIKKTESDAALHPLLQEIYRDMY
human Retinoic Acid Receptor gamma (RARg), RARG (gene 5916), sequence (P13631 whole entry, looked up, the tested form may be a part): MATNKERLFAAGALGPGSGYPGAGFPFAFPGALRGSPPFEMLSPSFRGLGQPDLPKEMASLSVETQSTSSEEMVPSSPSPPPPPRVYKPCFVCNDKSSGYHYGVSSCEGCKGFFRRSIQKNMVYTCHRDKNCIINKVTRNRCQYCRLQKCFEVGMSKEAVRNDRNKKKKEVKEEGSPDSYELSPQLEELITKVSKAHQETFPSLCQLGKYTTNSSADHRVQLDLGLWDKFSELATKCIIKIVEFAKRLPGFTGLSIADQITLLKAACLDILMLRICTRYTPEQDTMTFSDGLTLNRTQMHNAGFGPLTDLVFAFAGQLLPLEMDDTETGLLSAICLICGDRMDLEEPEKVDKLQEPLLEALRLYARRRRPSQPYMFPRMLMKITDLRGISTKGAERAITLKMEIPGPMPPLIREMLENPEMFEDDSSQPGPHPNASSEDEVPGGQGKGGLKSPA
Retinoic acid receptor alpha (Homo sapiens), sequence (P10276 whole entry, looked up, the tested form may be a part): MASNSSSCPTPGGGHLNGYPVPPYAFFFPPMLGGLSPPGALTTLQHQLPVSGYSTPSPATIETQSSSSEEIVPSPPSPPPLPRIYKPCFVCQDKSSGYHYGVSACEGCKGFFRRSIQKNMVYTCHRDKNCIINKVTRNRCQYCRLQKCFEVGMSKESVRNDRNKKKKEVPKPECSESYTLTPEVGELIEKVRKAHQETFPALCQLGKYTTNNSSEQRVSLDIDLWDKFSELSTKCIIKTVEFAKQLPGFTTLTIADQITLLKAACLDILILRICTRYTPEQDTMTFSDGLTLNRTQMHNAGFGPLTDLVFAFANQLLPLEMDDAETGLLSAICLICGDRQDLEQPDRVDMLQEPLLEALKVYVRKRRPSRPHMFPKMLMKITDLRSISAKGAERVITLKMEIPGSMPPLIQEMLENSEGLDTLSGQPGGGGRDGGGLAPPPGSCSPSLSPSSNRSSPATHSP

For `NNC(N)=S`, the result in assay [1], in assay [2], in [3], in assay [4], in assay [5] and in assay [6] was inactive. Also, the compound was called inactive in assay [7], in [8], in assay [9] and in [10].

As to `CCOC(=O)c1ccccc1C(=O)OCC`, the outcome in [1], in assay [2], in assay [3], in assay [4], in assay [5] and in assay [6] was inactive. For the same compound, the compound was called inactive in assay [7], in assay [8], in assay [11], in assay [12], in [13] and in assay [14]. The compound was called inactive in assay [15], in [16], in [17] and in assay [18].

As a reminder, the AC50 is the concentration giving half of the maximal activity seen. For the compound `O=P(OCC(Br)CBr)(OCC(Br)CBr)OCC(Br)CBr` (stereo not drawn), the result in assay [1], in [3], in assay [4], in [5], in assay [7] and in assay [8] was inactive. For the same compound, the result in [11], in assay [14], in assay [9] and in [16] was inactive. In addition, the AC50 was 18.6 µM (active) in [2]; 23.4 µM (active) in [6]; 17.4 µM (active) in [12]; 17.4 µM (active) in [13]; 11.9 µM (active) in assay [17]; 2.68 µM (active) in [10]. In assay [18], the AC50 was 0.224 µM (active).

For `O=C(O)C(F)(F)C(F)(F)C(=O)O`, the compound was classed as inactive in assay [1], in assay [2], in [3], in assay [4], in assay [5] and in assay [6]. Besides, the compound was called inactive in assay [7], in [8], in assay [11], in assay [12], in assay [13] and in assay [14]. The compound was classed as inactive in [15], in [9], in assay [16], in assay [19], in [17] and in [10]. In addition, the call in [18] and in assay [20] was inactive.
